From article PMC5540273 (PLoS ONE, 2017)

Experiments:
Conditions in all cases: concentration: 1 μM, replicates: in singlicate; n = 1
[1] = test system: T1, PKAC-beta
T1 construct: gene PRKACB

[2] = test system: PKMYT1
[3] = test system: PKN1
[4] = test system: PKN2
[5] = test system: PLK1
[6] = test system: PLK2
[7] = test system: PLK3
[8] = test system: PLK4
[9] = test system: PRKCD
[10] = test system: PRKCE
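Note: KINOMEscan kinase panel screen.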

## Cc1cccc2c(-c3ccncn3)c(-c3ccc(F)cc3)nn12 [GW515532]
[1]
  %Inh: 15%
[2]
  %Inh: 5%
[3]
  %Inh: 23%
[4]
  %Inh: 0%
[5]
  %Inh: 0%
[6]
  %Inh: 0%
[7]
  %Inh: 0%
[8]
  %Inh: 0%
[9]
  %Inh: 5%
[10]
  %Inh: 0%

## O=c1cc(N2CCOCC2)nc2n(Cc3ccccc3F)ccn12 [GSK2297428]
[1]
  %Inh: 0%
[2]
  %Inh: 0%
[3]
  %Inh: 7%
[4]
  %Inh: 0%
[5]
  %Inh: 13%
[6]
  %Inh: 0%
[7]
  %Inh: 0%
[8]
  %Inh: 8%
[9]
  %Inh: 0%
[10]
  %Inh: 1%

## O=c1cc(N2CCOCC2)nc2n(Cc3cccc(Cl)c3Cl)c3ccccc3n12 [GSK2299009]
[1]
  %Inh: 11%
[2]
  %Inh: 32%
[3]
  %Inh: 21%
[4]
  %Inh: 0%
[5]
  %Inh: 0%
[6]
  %Inh: 0%
[7]
  %Inh: 0%
[8]
  %Inh: 7%
[9]
  %Inh: 32%
[10]
  %Inh: 3%

## COc1ccc(Nc2nccc(N3CCC(NC(=O)c4cc5ccccc5s4)C3)n2)cc1 (centres unmarked) [GSK1379738]
[1]
  %Inh: 0%
[2]
  %Inh: 3%
[3]
  %Inh: 23%
[4]
  %Inh: 0%
[5]
  %Inh: 11%
[6]
  %Inh: 0%
[7]
  %Inh: 0%
[8]
  %Inh: 3%
[9]
  %Inh: 0%
[10]
  %Inh: 17%

## c1ccc(-c2ccnc3[nH]ccc23)cc1 [SB-693578]
[1]
  %Inh: 8%
[2]
  %Inh: 6%
[3]
  %Inh: 0%
[4]
  %Inh: 0%
[5]
  %Inh: 0%
[6]
  %Inh: 0%
[7]
  %Inh: 0%
[8]
  %Inh: 5%
[9]
  %Inh: 0%
[10]
  %Inh: 7%

## COc1nccc(-c2c(-c3ccc(F)cc3)ncn2CCCN2CCOCC2)n1 [SB-282852]
[1]
  %Inh: 16%
[2]
  %Inh: 0%
[3]
  %Inh: 0%
[4]
  %Inh: 0%
[5]
  %Inh: 0%
[6]
  %Inh: 0%
[7]
  %Inh: 13%
[8]
  %Inh: 20%
[9]
  %Inh: 38%
[10]
  %Inh: 0%

## Fc1ccc(-c2nn3cccc(F)c3c2-c2ccncc2)cc1 [GW475620]
[1]
  %Inh: 47%
[2]
  %Inh: 11%
[3]
  %Inh: 9%
[4]
  %Inh: 11%
[5]
  %Inh: 9%
[6]
  %Inh: 69%
[7]
  %Inh: 0%
[8]
  %Inh: 3%
[9]
  %Inh: 19%
[10]
  %Inh: 6%

## CCCCc1nn2ncccc2c1-c1ccnc(NC2CC2)n1 [GW684374]
[1]
  %Inh: 0%
[2]
  %Inh: 0%
[3]
  %Inh: 18%
[4]
  %Inh: 0%
[5]
  %Inh: 0%
[6]
  %Inh: 0%
[7]
  %Inh: 0%
[8]
  %Inh: 0%
[9]
  %Inh: 0%
[10]
  %Inh: 1%

## Fc1ccc(-c2nc3n(c2-c2ccncc2)CCS3)cc1 [GI98581]
[1]
  %Inh: 23%
[2]
  %Inh: 10%
[3]
  %Inh: 0%
[4]
  %Inh: 0%
[5]
  %Inh: 0%
[6]
  %Inh: 0%
[7]
  %Inh: 0%
[8]
  %Inh: 0%
[9]
  %Inh: 1%
[10]
  %Inh: 0%

## CC(=O)c1c(C)c2cnc(Nc3ccc(N4CCNCC4)cn3)nc2n(C2CCCC2)c1=O
[1]
  %Inh: 6%
[2]
  %Inh: 23%
[3]
  %Inh: 0%
[4]
  %Inh: 15%
[5]
  %Inh: 0%
[6]
  %Inh: 0%
[7]
  %Inh: 0%
[8]
  %Inh: 6%
[9]
  %Inh: 18%
[10]
  %Inh: 55%

## COc1ccc(Nc2nccc(-c3ccc(NC(=O)c4cc5cc(F)ccc5[nH]4)cc3)n2)cc1 [GSK1229496]
[1]
  %Inh: 0%
[2]
  %Inh: 0%
[3]
  %Inh: 13%
[4]
  %Inh: 0%
[5]
  %Inh: 0%
[6]
  %Inh: 0%
[7]
  %Inh: 0%
[8]
  %Inh: 0%
[9]
  %Inh: 0%
[10]
  %Inh: 6%

## O=C(Nc1n[nH]c2nc(-c3cccs3)c(Br)cc12)C1CCCC1 [SB-743341]
[1]
  %Inh: 0%
[2]
  %Inh: 0%
[3]
  %Inh: 0%
[4]
  %Inh: 5%
[5]
  %Inh: 0%
[6]
  %Inh: 21%
[7]
  %Inh: 26%
[8]
  %Inh: 25%
[9]
  %Inh: 29%
[10]
  %Inh: 0%

## COc1ccc(Nc2nccc(NCCNC(=O)Nc3cc(C)ccc3C)n2)cc1 [GSK1379899]
[1]
  %Inh: 0%
[2]
  %Inh: 2%
[3]
  %Inh: 30%
[4]
  %Inh: 0%
[5]
  %Inh: 0%
[6]
  %Inh: 0%
[7]
  %Inh: 0%
[8]
  %Inh: 0%
[9]
  %Inh: 10%
[10]
  %Inh: 0%

## Cc1ccccc1-c1cc(-c2c[nH]nc2-c2ccccn2)ccn1 [GW680061]
[1]
  %Inh: 0%
[2]
  %Inh: 0%
[3]
  %Inh: 0%
[4]
  %Inh: 0%
[5]
  %Inh: 0%
[6]
  %Inh: 0%
[7]
  %Inh: 0%
[8]
  %Inh: 0%
[9]
  %Inh: 0%
[10]
  %Inh: 10%

## COc1ccc(Nc2nccc(N3CCC(NC(=O)C(C)c4ccc(Cl)cc4)C3)n2)cc1 (centres unmarked) [GSK1379735]
[1]
  %Inh: 4%
[2]
  %Inh: 0%
[3]
  %Inh: 29%
[4]
  %Inh: 0%
[5]
  %Inh: 0%
[6]
  %Inh: 0%
[7]
  %Inh: 0%
[8]
  %Inh: 0%
[9]
  %Inh: 0%
[10]
  %Inh: 5%

## CCc1ccc(-c2ccc3c(c2)-c2n[nH]cc2S(=O)(=O)N3C)cc1
[1]
  %Inh: 12%
[2]
  %Inh: 2%
[3]
  %Inh: 0%
[4]
  %Inh: 0%
[5]
  %Inh: 6%
[6]
  %Inh: 0%
[7]
  %Inh: 7%
[8]
  %Inh: 0%
[9]
  %Inh: 0%
[10]
  %Inh: 14%

## Cc1ccc(NC(=O)c2ccc(Cl)cc2)cc1-c1ccc(C(=O)Nc2ccncc2)cc1 [GSK1398467]
[1]
  %Inh: 0%
[2]
  %Inh: 2%
[3]
  %Inh: 2%
[4]
  %Inh: 0%
[5]
  %Inh: 0%
[6]
  %Inh: 0%
[7]
  %Inh: 0%
[8]
  %Inh: 0%
[9]
  %Inh: 3%
[10]
  %Inh: 15%
